Test [1] concerns the target Cytochrome P450 3A4 (Homo sapiens) (UniProt P08684). Kind of test: qHTS Assay for Activators of Cytochrome P450 3A4 (AID 885; active means well fitted curve in the direction sought with a large enough effect; an effect the other way counts as inactive or inconclusive; further: nearly all actives have a fitted effect of over 65% in size). In a few lines: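 Luminescent readout of luciferin formed from 25 uM Luciferin-PPXE (KM level) by 20 nM CYP3A4 in 200 mM KPO4, with 60 min NADPH-driven reaction at room temperature after 10 min compound exposure. Ketoconazole (57 uM) defined 100% inhibition.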
A general note: In qHTS, concentration-response curves come from the screen itself.

A short description of test [2]: Confirmation and Secondary Assay for Modulators of Hemoglobin Beta Chain Splicing at IVS2 654 locus (AID 910; active means well fitted curve in the direction sought with a large enough effect; an effect the other way counts as inactive or inconclusive;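 further: HeLa cells stably carrying EGFP split by mutant beta-globin IVS2-654 intron; per-well total GFP intensity by laser scanning cytometry after 2-day treatment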). In a few lines: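 Readout: per-well total peak green fluorescence (488 nm ex, 500–520 nm em) from objects 5–250 µm, reflecting correct splicing of an EGFP-654 reporter. Compounds were applied for 2 days at 37 °C to overnight-plated HeLa EGFP-654 cells; controls were DMSO and 500 nM IVS2-654 PNA.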

Test [3] is described as follows: Confirmation and Secondary Assay for Modulators of Hemoglobin Beta Chain Splicing at IVS2 705 locus (AID 930; active means well fitted curve in the direction sought with a large enough effect; an effect the other way counts as inactive or inconclusive;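 further: HeLa cells stably expressing the EGFP-705 splicing reporter; GFP fluorescence per well restored by corrected splicing of the IVS2-705 intron in EGFP; series mostly up to about 46 µM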). The text has this:
NIH Chemical Genomics Center [NCGC] NIH Molecular Libraries Screening Centers Network [MLSCN] MLSCN Grant: 1 X01 MH080684-01 PI Name: Dr. Ryszard Kole NCGC Assay Overview: Modulation of Alternative Splicing as Therapy Abnormal splicing is associated with a number of diseases, including cancer and genetic diseases such as cystic fibrosis, muscular dystrophy and beta-thalassemia. Alteration of disease associated splicing patterns provides a promising target for treatment. […] Mutations in the second intron of the b-globin gene at positions 654 or 705 are clinically relevant and cause mis-splicing which results in an out of frame gene product. […] EGFP-705 HeLa Cells as screen system. HeLa cell lines were stably transfected with a construct in which the EGFP (enhanced green fluorescent protein) cDNA was interrupted by the second intron of the beta-globin gene (IVS2-705). The ISV2 intron contains mutations which cause mis-splicing of EGFP and premature termination of EGFP which results in a nonfluorescent protein product. […] Expression of the transgene was driven by the CMV promoter. We concluded that a low molecular weight compound, which restored correct splicing of intron 2 would also generate functional EGFP protein, resulting in a fluorescent signal. Thus, the HeLa cells that express the EGFP-705 construct can be used for validation of splice site specificity of compounds identified in primary screening of the ISV2 654 construct.
NCGC Assay Protocol Summary: Confirmatory Screening. Freshly thawed HeLa EGFP-705 cells were seeded in 5 ul of optimem media (Invitrogen) containing 2 % fetal calf serum (Hyclone) and 1x penicillin/streptomycin (Invitrogen) at a concentration of 500 cells per well in 1536-well plates. Cells were incubated overnight at 37C in 5% CO2. The next day, cells were treated with DMSO, 500 nM antisense ISV2 654 PNA control oligo, or library compound and allowed to grow at 37C in 5% CO2 for 2 days. The PNA oligo blocked the mutation site in the intron and allowed proper (wild type) splicing to occur, resulting in full length EGFP expression and also allowed for optimization of the assay parameters. Plates were read in the Acumen Explorer (TTP Labtech) using 488 nm laser excitation and 500-520 nm emission PMT filter in a 1 x 8 uM capture mode. Fluorescnet objects ranging in size from 5 to 250 uM were measured and the total peak GFP intensity for each well was used for data analysis. Keywords: Thalassemia, beta-thalassemia, beta-globin, EGFP, ISV2 654, ISV2 705, SSO, PNA, antisense, splicing, MLSMR, MLSCN, NIH Roadmap, qHTS, NCGC

Test [4] has as its target Androgen receptor (Homo sapiens) (UniProt P10275). Kind of test: qHTS assay for small molecule agonists of androgen receptor signaling (AID 588515; active means well fitted curve in the direction sought with a large enough effect in the signal ratio, with a control signal flat; the % refers to the signal ratio). As to conditions: AR-UAS-bla HEK293, beta-lactamase ratio, agonist 16 h; stronger effect = higher value. The method, boiled down:
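Stimulation of an AR-responsive β-lactamase reporter in GripTite HEK293 cells was measured after 16 h compound exposure at 37 °C, via CCF4 fluorescence after 2 h RT. EC50 from Hill fits, normalized to R1881 at 30 nM.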

The target is the same in test [5]. The test is described as follows: qHTS assay for small molecule antagonists of androgen receptor signaling (AID 588516; active means well fitted curve in the direction sought with a large enough effect in the signal ratio, with a control signal flat, not every such curve was filed as active; the % refers to the signal ratio). In a few lines: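 Antagonist-mode qHTS: inhibition of R1881 (10 nM)-driven beta-lactamase expression in GripTite HEK 293 cells is measured after 16 h; values are Hill-derived IC50s normalized between R1881 and DMSO wells.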
In test [6] the target is Bile acid receptor (Homo sapiens) (UniProt Q96RI1). Kind of test: qHTS assay for small molecule antagonists of farnesoid X receptor signaling (AID 588526). In a few lines:
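Beta-lactamase reporter antagonist mode: HEK293T FXR-UAS-bla cells, titrated compound, CDCA stimulation, 16 h 37 C, CCF4 dye 2 h RT. Data normalized to CDCA 50 uM and DMSO; Hill-fit IC50.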

Test [7] shares this target. The test is described as follows: qHTS assay for small molecule agonists of farnesoid X receptor signaling (AID 588527). Further: series mostly up to about 77 µM. As to conditions: HEK293T FXR-UAS-bla, beta-lactamase ratio, 16 h; stronger effect = higher value. The method, boiled down:
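Agonist-mode beta-lactamase reporter in GeneBLAzer FXR-UAS-bla HEK293T cells, titration up to 92 uM, 16 h exposure at 37 C, CCF4 fluorescence. Response scaled to DMSO (0%) and 100 uM chenodeoxycholic acid (100%), then Hill-fitted for EC50 and efficacy.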

Test [8] is described as follows: qHTS assay to identify small molecules that stimulate interleukin-8 (IL-8) secretion (AID 651758; active means well fitted activation curve with a large enough effect in the signal ratio; the % refers to the signal ratio). The method, boiled down:
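Secreted IL-8 measured homogeneously by TR-FRET (two labelled anti-IL-8 antibodies, 1-3 h at room temperature) after a 16 h, 37 C compound treatment of THP-1 cells at 2000 cells/well.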

Values joined by “and” are separate entries in the source; they are usually repeats but may differ in a detail not shown here. Equal values may be shown once. Values without a mark were called inactive. Results filed as inconclusive are left out. Entries that show only a call come without a potency. Active and inactive are the calls of the source. Unless noted, the call rests on the fitted dose curve.

Sequence of Androgen receptor (Homo sapiens) (P10275 whole entry, looked up): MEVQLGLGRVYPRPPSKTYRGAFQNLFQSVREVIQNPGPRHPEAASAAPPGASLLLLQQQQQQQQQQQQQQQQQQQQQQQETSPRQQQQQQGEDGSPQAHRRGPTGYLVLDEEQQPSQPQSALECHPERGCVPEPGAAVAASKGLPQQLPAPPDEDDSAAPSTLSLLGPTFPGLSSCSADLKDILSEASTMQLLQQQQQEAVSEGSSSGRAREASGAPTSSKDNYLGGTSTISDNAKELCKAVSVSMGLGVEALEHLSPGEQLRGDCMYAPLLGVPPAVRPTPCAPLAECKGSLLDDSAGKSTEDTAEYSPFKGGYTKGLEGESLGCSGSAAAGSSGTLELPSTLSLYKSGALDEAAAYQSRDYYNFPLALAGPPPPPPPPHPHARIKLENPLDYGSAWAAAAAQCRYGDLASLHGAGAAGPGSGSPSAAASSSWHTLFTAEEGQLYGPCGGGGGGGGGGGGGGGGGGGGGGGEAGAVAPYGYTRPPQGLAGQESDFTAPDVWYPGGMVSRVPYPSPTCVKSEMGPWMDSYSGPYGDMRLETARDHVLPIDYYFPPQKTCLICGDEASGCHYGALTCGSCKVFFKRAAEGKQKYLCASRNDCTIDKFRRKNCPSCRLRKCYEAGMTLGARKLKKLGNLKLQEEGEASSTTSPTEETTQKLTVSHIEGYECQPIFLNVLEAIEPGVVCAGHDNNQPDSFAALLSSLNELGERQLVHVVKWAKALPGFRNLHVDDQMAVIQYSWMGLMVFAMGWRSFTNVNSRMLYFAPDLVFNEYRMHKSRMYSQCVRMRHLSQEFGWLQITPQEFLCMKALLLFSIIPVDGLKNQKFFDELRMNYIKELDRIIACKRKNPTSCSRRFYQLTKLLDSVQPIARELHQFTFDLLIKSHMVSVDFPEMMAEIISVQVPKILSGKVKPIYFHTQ
Sequence of Cytochrome P450 3A4 (Homo sapiens) (P08684 whole entry, looked up): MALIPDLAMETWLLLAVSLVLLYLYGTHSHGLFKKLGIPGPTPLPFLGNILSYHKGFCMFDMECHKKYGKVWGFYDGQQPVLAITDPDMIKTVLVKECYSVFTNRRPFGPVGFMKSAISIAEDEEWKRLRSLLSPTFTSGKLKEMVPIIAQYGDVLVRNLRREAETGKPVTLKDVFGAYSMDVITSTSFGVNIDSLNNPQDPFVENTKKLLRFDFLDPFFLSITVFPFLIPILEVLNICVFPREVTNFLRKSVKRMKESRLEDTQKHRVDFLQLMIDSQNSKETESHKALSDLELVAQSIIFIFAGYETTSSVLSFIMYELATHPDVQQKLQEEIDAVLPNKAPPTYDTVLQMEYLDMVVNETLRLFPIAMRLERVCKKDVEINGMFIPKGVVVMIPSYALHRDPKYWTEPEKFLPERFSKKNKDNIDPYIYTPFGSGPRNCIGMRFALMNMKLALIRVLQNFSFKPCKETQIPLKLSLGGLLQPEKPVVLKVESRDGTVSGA
Sequence of Bile acid receptor (Homo sapiens) (Q96RI1 whole entry, looked up): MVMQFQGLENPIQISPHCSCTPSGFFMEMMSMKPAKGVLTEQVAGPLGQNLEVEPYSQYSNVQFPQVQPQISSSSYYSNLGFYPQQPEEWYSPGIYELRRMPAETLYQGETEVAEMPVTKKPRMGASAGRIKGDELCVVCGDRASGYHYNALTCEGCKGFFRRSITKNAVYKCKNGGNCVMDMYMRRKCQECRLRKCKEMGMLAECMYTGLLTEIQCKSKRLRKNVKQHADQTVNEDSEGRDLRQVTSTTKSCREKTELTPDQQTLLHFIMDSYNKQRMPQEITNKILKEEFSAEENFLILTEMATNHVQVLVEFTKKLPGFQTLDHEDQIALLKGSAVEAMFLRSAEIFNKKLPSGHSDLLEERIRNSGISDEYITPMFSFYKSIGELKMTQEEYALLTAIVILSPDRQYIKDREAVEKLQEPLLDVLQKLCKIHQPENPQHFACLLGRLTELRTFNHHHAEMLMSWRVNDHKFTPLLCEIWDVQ

Turning to `Nc1ccc(Cl)c(Cl)c1`, in test [1], the Potency entry is “inactive”.

`CCOP(=S)(OCC)Oc1nc(Cl)c(Cl)cc1Cl`: the result in test [2], in test [3], in test [5] and in test [6] was inactive. Moreover, the activation in test [4] is 5.31% and -6.07%; in test [7], -1.55% [middle of 4 runs].

In the case of `Clc1ccc(C(Cl)(Cl)Cl)c(Cl)c1`, the Potency result in test [1] is “inactive”.

For the compound `Cc1ccc2c(C)cccc2c1`, the Potency result in test [8] was “inactive”.

For the compound `COC(=O)Nc1cccc(OC(=O)Nc2cccc(C)c2)c1`, the activation in test [7] is 0.654%.

As for `OCCOCCO`, the activation in test [7] was -2.87%. In test [8], the Potency result was “inactive”.

Turning to `O=[N+]([O-])c1cccc2c([N+](=O)[O-])cccc12`, the activation in test [4] was 1.43%. The call in test [5] was inactive. Further, the Potency result in test [8] was “inactive”.

Take `Nc1ccc([N+](=O)[O-])cc1[N+](=O)[O-]`: the activation in test [4] is -5.64%. For the same compound, the Potency entry in test [8] is “inactive”.

Take `CCCCNC(=O)n1c(NC(=O)OC)nc2ccccc21`: the activation was -8.05% in test [4]; -3.82% and -0.311% in test [7].

As for `Nc1ccc(-c2ccc(N)cc2)cc1`, the Potency result in test [1] is “inactive”.

For the compound `CCCCOC(=O)c1ccccc1N`, the activation in test [7] is 0.511%.

Turning to `C=C(Cl)CSC(=S)N(CC)CC`, in test [6], the outcome was inactive. In test [7], the activation was 1.19%.

Regarding `Nc1cccc(Cl)c1`, the outcome in test [6] was inactive. The activation in test [7] is -2.3%.

With `Nc1ncc([N+](=O)[O-])s1`, the outcome in test [6] was inactive. Besides, in test [7], the activation is -2.74%.

Regarding `CCOC(=O)CC(SP(=O)(OC)OC)C(=O)OCC` (stereo not given), the outcome in test [6] was inactive. In test [7], the activation was -1.01% and 1.76%.

As to `CC(C)[C@]12CC(=O)[C@H](C)[C@H]1C2`, in test [6], the compound was classed as inactive. Moreover, the activation in test [7] is -2.27% and 5.04%.

In the case of `Cc1cccc(C)c1N`, the compound was classed as inactive in test [6]. Moreover, the activation in test [7] is -1.75%.

As for `O=[N+]([O-])c1cccc(O)c1`, the call in test [6] was inactive. Moreover, in test [7], the activation is -2.84%. The Potency entry in test [8] is “inactive”.

Consider `Clc1cc(Cl)c(Cl)c(Cl)c1`, for which the Potency result in test [8] was “inactive”.

Consider `Oc1cc(Cl)ccc1Cl`, for which the Potency entry in test [1] and in test [8] was “inactive” in each case.

Take `N#CCBr`: the call in test [6] was inactive. In addition, the activation in test [7] was -0.961%.

For `O=C(Cl)OCc1ccccc1`, the Potency result in test [8] was “inactive”.

On to `CC1CC(=O)O1` (stereo not given), for which, in test [6], the result was inactive. Further, the activation in test [7] is -1.6%.

In the case of `Nc1ccc(Oc2ccc(N)cc2)cc1`, the Potency entry in test [8] was “inactive”.

Take `NNC(N)=S`: the call in test [6] was inactive. In addition, the activation in test [7] is -2.79%. For the same compound, the Potency entry in test [8] is “inactive”.

For `CN(C)C(=O)Nc1ccc(Cl)cc1`, the compound was classed as inactive in test [6]. The activation in test [7] is 0.657% and 0.9%. In addition, the Potency result in test [8] was “inactive”.

Regarding `OCCCCO`, the compound was classed as inactive in test [6]. Also, in test [7], the activation was -2.93%.

On to `CC(Cl)(Cl)Cl`, for which the Potency entry in test [8] was “inactive”.

With `CCCCCOC(=O)c1ccccc1C(=O)OCCCCC`, the Potency entry in test [1] and in test [8] was “inactive” in each case.

For `O=S(=O)(Cl)c1ccccc1`, the compound was called inactive in test [6]. The activation in test [7] was 1.82%.

In the case of `S=c1[nH]c2ccccc2[nH]1`, the Potency entry in test [1] and in test [8] was “inactive” in each case. Besides, in test [4], the activation is -0.602%. Further, the result in test [5] was inactive.

`Clc1cccc2ccccc12`: the Potency result in test [8] is “inactive”.

For `Cc1ccc(N=C=O)cc1N=C=O`, in test [1], the Potency entry was “inactive”.

Turning to `CN(C)c1ccccc1`, in test [6], the result was inactive. In test [7], the activation is -2.07%.

Turning to `CCC[N+](=O)[O-]`, the result in test [6] was inactive. Further, the activation in test [7] was 2.98%.

`Nc1ccc2ccccc2c1`: the Potency result in test [8] is “inactive”.

In the case of `CC(C)(C)c1ccccc1O`, in test [8], the Potency result is “inactive”.

As for `O=[N+]([O-])c1ccc2c3c(cccc13)CC2`, the Potency result in test [1] and in test [8] was “inactive” each time. Further, in test [6], the compound was classed as inactive. The activation in test [7] was -0.314% and -0.559%.

In the case of `C=CCCC#N`, the call in test [6] was inactive. Besides, in test [7], the activation was -0.315%.

Take `C=CC=O`: the Potency result in test [8] was “inactive”.

`Nc1c(Cl)cc([N+](=O)[O-])cc1Cl`: the activation in test [4] was -19.7%; in test [7], -3.3% and 0.0652%. Moreover, the call in test [6] was inactive.

Turning to `NC1CCC(CC2CCC(N)CC2)CC1` (stereo not given), the call in test [6] was inactive. The activation in test [7] was -0.153% and 0.847%.

As for `CC(C)CC(C)N` (stereo not given), the Potency entry in test [8] is “inactive”.

Turning to `O=C(O)CBr`, the Potency entry in test [8] is “inactive”.

On to `Clc1cccc(Cl)c1Cl`, for which the Potency entry in test [8] was “inactive”.
